Data on five compounds can be found in PubChem BioAssay.

The structures appear in SMILES notation. The source made the active and inactive calls.

The nature of assay [1]: compound effects on lung adenocarcinoma cell viability – A549, calcein-AM fluorescence, 48 h, basal, profiling panel (AID 1162). Also: test concentration not given here. The settings on record: higher = more signal.
Assay [2] can be described thus: compound effects on differentiated 3T3-L1 adipocyte viability – cell-based, 3T3-L1 adipocytes, calcein-AM fluorescence, 48 h, basal, profiling panel (AID 1163). Also: test concentration not given here. The settings on record: 3T3-L1 adipocytes viability, higher = more signal.
Assay [3] can be described thus: compound effects on hepatocellular carcinoma cell viability – HepG2, calcein-AM fluorescence, 48 h, basal, profiling panel (AID 1164). Also: test concentration not given here. The settings on record: higher = more signal.
The nature of assay [4]: compound effects on multiple myeloma cell viability – MM1S, calcein-AM fluorescence, 48 h, basal, profiling panel (AID 1165).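 Also: viability of MM1S multiple myeloma cells under basal unstimulated conditions; test concentration not given here.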 The settings on record: higher = more signal.
Assay [5] can be described thus: calcein-AM signal in unstimulated myeloma cells – cell-based, calcein-AM fluorescence, 48 h, PK04 Diversity Set, profiling panel (AID 1166).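 Also: cells grown under basal conditions without added stimulus; test concentration not given here.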 The settings on record: RPMI8226 myeloma viability, higher = more signal.
Assay [6] can be described thus: JC-1 mitochondrial signal, unstimulated HepG2 cells – cell-based, JC-1 fluorescence, 24 h, 100 nL compound, profiling panel (AID 1167). Also: test concentration not given here. The settings on record: HepG2 mitochondrial potential, higher = more signal.
The nature of assay [7]: JC-1 mitochondrial signal, unstimulated adipocytes – cell-based, JC-1 fluorescence, 3T3-L1 adipocytes, 24 h, 100 nL compound, profiling panel (AID 1168). Also: test concentration not given here. The settings on record: JC-1 mitochondrial fluorescence, higher = more signal, called active from +8 up or from −8 down.
Assay [8] in a line: JC-1 mitochondrial signal, unstimulated myeloma cells – cell-based, JC-1 fluorescence, RPMI8226, 24 h, 100 nL compound, profiling panel (AID 1169). Also: test concentration not given here. The settings on record: JC-1 mitochondrial potential fluorescence, higher = more signal.
Assay [9] in a line: JC-1 mitochondrial signal, unstimulated MM1S myeloma – cell-based, JC-1 fluorescence, 24 h, 100 nL compound, profiling panel (AID 1170). Also: test concentration not given here. The settings on record: MM1S mitochondrial potential, higher = more signal.
A short description of assay [10]: resazurin metabolic signal in A549 cells – cell-based, resazurin fluorescence, 24 h, PK04 Diversity Set, profiling panel (AID 1171). Also: test concentration not given here. The settings on record: A549 viability, higher = more signal, called active from +8 up or from −8 down.
A short description of assay [11]: resazurin metabolic signal in HepG2 cells – cell-based, resazurin fluorescence, 24 h, PK04 Diversity Set, profiling panel (AID 1172). Also: test concentration not given here. The settings on record: HepG2 viability, higher = more signal. On the technique in general: Resazurin is reduced to fluorescent resorufin, in cell work by metabolically active cells.
A short description of assay [12]: budding yeast growth changes without added modifier – OD600, strain BY4716, 24 h, basal condition, primary screen (AID 1173). The settings on record: S. cerevisiae BY4716 growth, OD600, 24 h; higher = more signal, called active from +8 up or from −8 down.
A short description of assay [13]: viability profiling in MM1S myeloma cells – cell-based, resazurin fluorescence, basal, 24 h, PK04 Diversity Set, profiling panel (AID 1174). Also: test concentration not given here. The settings on record: higher = more signal, called active from +8 up or from −8 down.
Assay [14] concerns the target Dihydroorotate dehydrogenase (quinone), mitochondrial (Plasmodium falciparum (isolate 3D7)) (UniProt Q08210). As to the kind of experiment: inhibition of P. falciparum DHODH – biochemical, C-terminal His tag, absorbance 600 nm, primary screen (AID 1175).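 Also: recombinant parasite enzyme with a five histidine tag at its C terminus; test concentration not given here.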 The settings on record: PfDHODH enzyme, DCIP absorbance 600 nm; higher = more signal, called active from +8 up or from −8 down.

The nature of assay [15]: growth modulation of vineyard yeast isolate – strain RM11-1a, OD600, basal, 24 h, primary screen (AID 1177).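 Also: cultures grown under basal conditions with no added stressor; test concentration not given here.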 The settings on record: S. cerevisiae RM11-1a growth, OD600, 24 h; higher = more signal, called active from +8 up or from −8 down.
A short description of assay [16]: growth of efflux-deficient E. coli DRC39 – strain DRC39, OD650, 24 h, E. coli filamentation inducers, primary screen (AID 1178).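 Also: growth measured as culture turbidity by optical density at 650 nm; test concentration not given here.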 The settings on record: E. coli DRC39 acrAB, higher = more signal, called active from +8 up or from −8 down.
Assay [17] can be described thus: growth of efflux-deficient E. coli DRC39 – strain DRC39, OD650, 48 h, E. coli filamentation inducers, primary screen (AID 1179).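 Also: screen aims at cell division blockers that make cells filament.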 The settings on record: E. coli DRC39 delta-acrAB growth, higher = more signal, called active from +8 up or from −8 down.
The nature of assay [18]: viability profiling in RPMI8226 myeloma cells – cell-based, resazurin fluorescence, basal, 24 h, PK04 Diversity Set, profiling panel (AID 1180).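 Also: RPMI8826 multiple myeloma cell line at 5000 cells per well; test concentration not given here.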 The settings on record: higher = more signal.
The target in assay [19] is E3 ubiquitin-protein ligase XIAP (Homo sapiens) (UniProt P98170). Briefly: small molecules binding XIAP protein – biophysical, small-molecule microarray, fluorescence 635 nm, primary screen (AID 1181).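 Also: score merges 667 nm emission and signal to noise over triplicate slides.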 The settings on record: higher = more signal.
Sequence of E3 ubiquitin-protein ligase XIAP (Homo sapiens) (P98170 whole entry, looked up): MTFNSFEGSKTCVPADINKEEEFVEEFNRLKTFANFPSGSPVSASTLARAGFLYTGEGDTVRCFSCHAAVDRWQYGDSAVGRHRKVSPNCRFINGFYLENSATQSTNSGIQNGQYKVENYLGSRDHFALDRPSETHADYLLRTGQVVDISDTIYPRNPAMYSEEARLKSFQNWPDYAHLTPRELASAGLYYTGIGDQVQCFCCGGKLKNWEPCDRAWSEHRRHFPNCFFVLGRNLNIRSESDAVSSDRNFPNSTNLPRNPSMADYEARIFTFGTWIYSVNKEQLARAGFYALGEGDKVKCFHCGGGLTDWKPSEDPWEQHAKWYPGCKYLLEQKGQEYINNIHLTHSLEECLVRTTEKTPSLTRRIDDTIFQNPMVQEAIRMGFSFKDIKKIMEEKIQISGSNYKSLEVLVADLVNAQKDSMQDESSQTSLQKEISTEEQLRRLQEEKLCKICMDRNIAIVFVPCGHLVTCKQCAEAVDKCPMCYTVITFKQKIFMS

Sequence of Dihydroorotate dehydrogenase (quinone), mitochondrial (Plasmodium falciparum (isolate 3D7)) (Q08210 whole entry, looked up): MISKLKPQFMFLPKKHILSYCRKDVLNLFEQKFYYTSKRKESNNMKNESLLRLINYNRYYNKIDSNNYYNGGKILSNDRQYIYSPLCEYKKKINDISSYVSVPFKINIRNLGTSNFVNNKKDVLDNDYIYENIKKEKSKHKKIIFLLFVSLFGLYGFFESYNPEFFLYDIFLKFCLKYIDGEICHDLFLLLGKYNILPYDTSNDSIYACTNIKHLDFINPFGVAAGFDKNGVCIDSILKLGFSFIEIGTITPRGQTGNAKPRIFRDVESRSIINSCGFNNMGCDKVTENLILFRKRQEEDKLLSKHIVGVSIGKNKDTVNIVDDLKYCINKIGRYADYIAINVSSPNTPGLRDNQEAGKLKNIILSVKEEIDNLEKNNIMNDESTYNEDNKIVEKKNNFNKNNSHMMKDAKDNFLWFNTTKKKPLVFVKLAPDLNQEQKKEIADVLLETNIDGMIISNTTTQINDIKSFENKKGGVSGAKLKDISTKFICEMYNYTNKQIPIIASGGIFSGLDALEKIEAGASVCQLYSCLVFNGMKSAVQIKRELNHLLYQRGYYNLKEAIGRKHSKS

Consider `C=CCNC(=O)[C@H]1[C@@H]2C(=O)O[C@@H](c3ccccc3)[C@@H](c3ccccc3)N2[C@@H](c2ccccc2OCCO)[C@]12C(=O)N(C(=O)OCCOC)c1ccc(C#CCC(C(=O)OC)C(=O)OC)cc12`, for which the z-score in [1] was 0.208; in assay [2] it was 2.2; in assay [3] it was 0.128; in assay [4] it was -2.95; in assay [5] it was -3.66; in [6], 0.348. Besides, the z-score is 1.54 (inactive) in assay [7]; -1.02 in assay [8]; -1.35 in assay [9]; -0.131 (inactive) in assay [10]; -0.234 in [11]; 1.06 (inactive) in assay [12]. In addition, the z-score was 1.25 (inactive) in [13]; 1.72 (inactive) in assay [15]; 1.11 (inactive) in assay [16]; 0.761 (inactive) in assay [17]; -0.54 in assay [18]. The composite z-score in assay [14] was 0.229 (inactive); in assay [19], 0.182.

Regarding `C=CC[C@]1(C(N)=O)N=C(c2ccc(OCCCO)cc2)O[C@H]1c1ccccc1CN=[N+]=[N-]`, the z-score in assay [1] is 0.919; in [2], 2.24; in assay [3] it was -0.509; in [4], -0.562; in assay [5] it was -1.37; in assay [6], 2.69. Further, the z-score in assay [7] was -0.436 (inactive); in assay [8], -0.434; in assay [9] it was 0.501; in assay [10] it was 0.01 (inactive); in assay [11], 0.394; in [12] it was -1.06 (inactive). Also, the z-score is 1.06 (inactive) in assay [13]; -0.592 (inactive) in assay [15]; 2.91 (inactive) in assay [16]; 1.21 (inactive) in assay [17]; 1.1 in [18]. The composite z-score is 0.199 (inactive) in assay [14] and -0.16 in assay [19].

Take `CCN1C(C)=C(C(=O)OC)[C@@H](c2ccccc2)N2C(=O)[C@](O)(C(=O)OC)[C@@H](c3ccccc3)C(C(=O)c3ccccc3)=C12`: the z-score was 0.804 in [1]; 0.439 in assay [2]; 0.534 in assay [3]; 0.144 in assay [4]; -0.623 in assay [5]; 4.64 in assay [6]. Moreover, the z-score in [7] is 0.454 (inactive); in [8], -0.602; in [9], 0.229; in [10], 2.64 (inactive); in assay [11] it was 2.22; in assay [12], -3.46 (inactive). In addition, the z-score was 1.06 (inactive) in [13]; -0.785 (inactive) in assay [15]; 1.55 (inactive) in assay [16]; 1.39 (inactive) in [17]; 1.57 in assay [18]. The composite z-score is 0.208 (inactive) in assay [14] and -0.101 in assay [19].

For `O=C1OCCC=C[C@H]2OC34C=CCN(Cc5ccccc5)C(=O)[C@H]3N(CCO)C(=O)[C@@H]4C12` (stereo not given in full), the z-score in assay [1] was -0.0905; in [2] it was 1.64; in assay [3], -0.781; in assay [4], 0.918; in [5], -0.125; in [6], 0.207. Besides, the z-score is 0.903 (inactive) in [7]; 0.374 in assay [8]; 0.183 in assay [9]; -0.727 (inactive) in assay [10]; -0.21 in assay [11]; -1.5 (inactive) in assay [12]. The z-score in assay [13] is 0.768 (inactive); in [15] it was -2.28 (inactive); in assay [16] it was 1.27 (inactive); in assay [17], 0.627 (inactive); in [18], 0.47. Also, the composite z-score was -1.19 (inactive) in assay [14] and -0.569 in assay [19].

Turning to `CO[C@H]1O[C@H](CO)[C@@H](OC(=O)Nc2ccccc2)[C@H](OC(=O)Nc2ccc3c(c2)OCO3)[C@@H]1OC(=O)Nc1ccc2c(c1)OCO2`, the z-score in assay [1] was 0.307; in assay [2] it was 0.85; in assay [3], 0.17; in [4], -1.51; in assay [5] it was -0.735; in assay [6] it was -0.493. Besides, the z-score is 2.84 (inactive) in assay [7]; 0.105 in assay [8]; 0.327 in assay [9]; -0.429 (inactive) in assay [10]; -0.667 in assay [11]; -0.0273 (inactive) in assay [12]. Further, the z-score in assay [13] was 0.238 (inactive); in assay [15], 1.21 (inactive); in [16], 1.84 (inactive); in assay [17] it was 0.228 (inactive); in [18] it was -0.365. Also, the composite z-score in assay [14] is -0.167 (inactive); in assay [19], 0.136.
